# According to PubChem BioAssay (NCI):
# Compounds without any hit were thinned out: in the full panel of roughly 83,000, 20% have a hit.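 Step 1: grow cells in 96-well plates. Step 2: add test compound at a single concentration. Step 3: incubate 48 h. Step 4: record percent growth.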 Unmarked numbers belong to inactive results. Active and inactive are the calls of the source. Rule for the calls: active = growth percent below 10; inactive = the rest.
# How the values were obtained:
# Assay in all cases: NCI-60 one-dose screen, 48 h (100 = growth as untreated, 0 = no growth, -100 = all killed)
# [1] = system: NCI-H23 lung; settings: 10 µM unless noted
# [2] = system: NCI-H226 lung; settings: 10 µM unless noted
# [3] = system: NCI-H322M lung; settings: 10 µM unless noted
# [4] = system: HOP-62 NSCLC; settings: 10 µM unless noted
# [5] = system: HOP-92 NSCLC; settings: 10 µM
# [6] = system: NCI-H522 lung; settings: 10 µM
# [7] = system: A549/ATCC NSCLC; settings: 10 µM unless noted
# [8] = system: 786-0 renal; settings: 10 µM unless noted
# [9] = system: COLO 205 colon; settings: 10 µM unless noted
# [10] = system: NCI-H460 lung; settings: 10 µM unless noted
Structure (SMILES),growth [1],growth [2],growth [3],growth [4],growth [5],growth [6],growth [7],growth [8],growth [9],growth [10]
CCS(=O)(=O)N[C@@H]1O[C@H](COC(C)=O)C(OC(C)=O)[C@H](OC(C)=O)C1OC(C)=O (some centres undefined),102%,109%,115%,87.8%,95.4%,83.7%,88.7%,104%,113%,
CCCCCCCCCc1cc[n+](CC(=O)c2ccc([N+](=O)[O-])cc2)cc1,14.2%,31.8%,71.6%,27.2%,-45.2% (active),-12.9% (active),-23.7% (active),31.9%,,
CCCCN(CCCC)CCCNc1c2c(nc3ccc(Cl)cc13)CCCC2,82%,100%,95.4%,86.6%,73.5%,80.1%,94.6%,-69.6% (active),77.4%,
CCCCCCNC(=O)Oc1ccc(/C(=C(/C)Cc2ccc(OC)cc2)c2ccc(OCCN3CCCCC3)cc2)cc1,90.9%,92%,89.5%,91.2%,60.5%,85.6%,77.6%,78.5%,79.4%,
C/C=C(/C)C(=O)OC1C=C(CO)C(=O)C(OC(=O)/C(C)=C\C)C1C(C)C (centres undefined),-66.3% (active),-0.591% (active),-90.3% (active),-31.4% (active),-72.8% (active),-52.8% (active),-9.36% (active),-88.6% (active),,
C[C@]12C=CC(=O)C=C1[C@@H](F)C[C@@H]1[C@@H]2[C@@H](O)C[C@@]2(C)[C@H]1CC[C@]2(O)C(=O)CO,106%,90.6%,113%,104%,57.5%,118%,63.5%,108%,,
COc1ccc(-c2nc(SCC(C)C)nc(Nc3ccc(C(=O)O)cc3)c2C#N)cc1,88.8%,87.7%,96.9%,116%,89%,84.7%,89%,106%,89.7%,
Cc1ncc(C(=O)Nc2ccc(CN3CCN(C)CC3)c(C(F)(F)F)c2)cc1C#Cc1cnc(NC2CC2)c2ncccc12,-70.8% (active),39.7%,-87.7% (active),16.9%,33.4%,-76.4% (active),-91.5% (active),-85.2% (active),,
Cc1cc(CSc2ccc(Cl)cc2)ccc1N,99.2%,82.9%,98.2%,110%,85.2%,81.5%,60.3%,69.8%,,
Cc1ccc(NCc2cn(-c3ccc(C(=O)O)cc3)nc2-c2ccc(C(=O)O)cc2)cc1,92.2%,107%,99.7%,100%,107%,86.2%,94.9%,103%,104%,
COc1ccc(/C(=C(\c2ccccc2)[N+](=O)[O-])c2ccc(OCCN3CCCC3)cc2)cc1,74.9%,72.8%,87.2%,94.1%,59.5%,83.7%,78.4%,15.2%,8.89% (active),
Cc1ccc(C(=O)Nc2ccc(CN3CCN(C)CC3)c(C(F)(F)F)c2)cc1C#Cc1cncc2ncccc12,-84.3% (active),5.51% (active),-95.8% (active),-11.7% (active),-30.7% (active),2.81% (active),-82.1% (active),-70.5% (active),,
Oc1ccc2ccccc2c1/C=N\Nc1ccccn1,0% (active),9.04% (active),-12.6% (active),-8.47% (active),-15.1% (active),6.74% (active),8.68% (active),-29.3% (active),91%,
CC(C)(C)C(=O)OCOP(=O)(OCOC(=O)C(C)(C)C)C1CC(O)N(O)C1=O (centres undefined),21%,71.6%,30.5%,35.7%,28.2%,8.02% (active),64.3%,14.5%,45%,
CCCCCCCCCCCCCCCCC(=O)O.CCCCCCCCCCCCCCCCCC(=O)O.CCCCCCCCCCCCCCCCCC(=O)O.CCCCCCCCCCCCCCCCCC(=O)O.CCCCCCCCCCCCCCCCCC(=O)O.CO[CH-]OC12COC1CC(O)C1(C)C(O)C(OC(C)O)C3=C(C)C(OC(=O)C(O)C([NH-])c4ccccc4)CC(O)(C(OC(=O)c4ccccc4)C21)C3(C)C.[Cu+].[Zn].[Zn].[Zn].[Zn].[Zn] (centres undefined),43.6%,73.2%,28.6%,56.4%,41.5%,16.4%,27.8%,41.7%,14.7%,
CCN(CC)c1ccc2nc3ccc(N=Nc4ccc(O)cc4)cc3[n+](-c3ccccc3)c2c1,63.9%,98.1%,95.8%,52.5%,88.4%,37.2%,35.9%,88.5%,-6.39% (active),
O=C(O)c1ccc(-c2nn(-c3ccc(C(=O)O)cc3)cc2CNc2ccc(Br)cc2)cc1,106%,115%,100%,104%,102%,85.4%,101%,102%,108%,
CCCCCC(=C/c1ccccc1)/C=N/N=C(N)N,44.6%,66%,20.3%,-4.74% (active),,-65.3% (active),,-65.4% (active),-93.9% (active),
CSC1=Nc2c(c(C)c(-c3ccccc3)n2CCCCl)C2=NC(=O)CN12,77.6%,79.3%,82.1%,64.3%,64.7%,55.8%,74.1%,77.9%,79.1%,
CCOC(=O)CNS(=O)(=O)CC(=O)c1ccccc1,101%,101%,87.9%,83.8%,,89.8%,116%,97.5%,130%,
Cc1ccc(CC(=O)O)c(C)c1,91.3%,99.8%,108%,99.6%,98.5%,85%,94.5%,105%,113%,
Cc1ccc(C(=O)NN)cc1,101%,109%,127%,104%,,102%,,106%,115%,
O=C1c2cc([N+](=O)[O-])ccc2-c2cc(Cl)c(NC(=O)C(F)(F)F)cc21,95.3%,101%,103%,106%,99.4%,113%,108%,108%,95.9%,
Oc1ccc(N=Nc2ccc(N=Nc3ccccc3)cc2)cc1,59.9%,57%,49.7%,59.3%,79.8%,-15.1% (active),9.84% (active),38.3%,84.8%,
CC(=O)OCC(=O)[C@@]1(O)[C@H](C)C[C@H]2[C@@H]3C=C(C)C4=Cc5c(cnn5-c5ccc(F)cc5)C[C@]4(C)[C@H]3[C@@H](O)C[C@@]21C,-28.2% (active),59.9%,49.9%,-11.8% (active),,-23.7% (active),16.7%,-26.5% (active),,
CCCNC(=O)Oc1ccc(/C(=C(/CC)Cc2ccccc2)c2ccc(OCCN(CC)CC)cc2)cc1,83.8%,87.3%,87.4%,84.2%,55.7%,76.8%,63.6%,80.7%,-49% (active),
Ic1ccc(SSc2ccc(I)cc2)cc1,98%,90.6%,100%,108%,90.7%,86.7%,74.1%,92.6%,124%,
Cc1c([C@H](C(Cl)Cl)[C@H](O)[C@H]2C[C@H](C)C(=O)O2)ccc2c1C(=O)[C@H]1[C@H]2C[C@@H](Br)[C@@]23O[C@@H](CO[C@H]2O)CC13C (some centres undefined),20.3%,42.9%,33.1%,49.8%,69.2%,,-1.06% (active),40.1%,,

Structure (SMILES),growth [1],growth [2],growth [3],growth [4],growth [5],growth [6],growth [7],growth [8],growth [9],growth [10]
CN1C(=O)C(=Cc2coc3ccc(Br)cc3c2=O)C(=O)N(C)C1=O,94.5%,97.2%,124%,94.5%,81.3%,95%,97.8%,112%,106%,
OC(c1ccccc1)(c1ccccc1)C(F)(F)F,97.4%,112%,116%,102%,95.7%,84.6%,99.1%,106%,107%,
CCCCCN1CCN(C(CC(=O)c2ccccc2)C(=O)c2ccccc2)CC1 (centres undefined),98.8%,103%,101%,101%,83.4%,1.49% (active),101%,102%,55.1%,
O=C(Nc1ccc(Cl)c(Cl)c1)O/N=C\c1c(Cl)ccc([N+](=O)[O-])c1Cl,27%,58.4%,11.6%,-86.3% (active),6.84% (active),-90.4% (active),45.5%,5.13% (active),-83.3% (active),
O=C(NC1CCN(Cc2ccccc2)CC1)c1cc(-c2cccnc2)nc2ccc(Cl)cc12,67.9%,84%,91.6%,101%,56.5%,90.4%,56.3%,78.7%,-37.3% (active),
CC([C@H]1CC=C2C3CCC4=C[C@@H](N(C)C)CC[C@]4(C)C3CC[C@@]21C)N(C)C (some centres undefined),51.9%,47.9%,83.3%,-19.4% (active),,98.2%,72%,-5.65% (active),-65.1% (active),
N#Cc1c(N)nc(Nc2nc3ccccc3[nH]2)nc1-c1ccc(Cl)cc1,101%,81.2%,117%,112%,78.4%,90.4%,105%,,94.7%,
Cc1ccc(C(=O)Nc2ccc(CN3CCN(C)CC3)c(C(F)(F)F)c2)cc1C#Cc1cnc(N)c2ccc(C#N)cc12,48.3%,54.4%,73.8%,42.7%,,60.6%,36.7%,-25% (active),,
CCCCN(CCC)CCCCCCCCCCN1CCCc2ccccc21,71.5%,99.5%,99.4%,92.5%,48.8%,62%,97.3%,88.8%,91.7%,
N/C(=N\O)c1ccncc1,95.6%,117%,101%,93.6%,107%,93.4%,102%,100%,103%,
CCCCCCN(CCCCCC)CCC(=O)Nc1ccc(S(=O)(=O)c2ccc(NC(=O)CCN(CCCCCC)CCCCCC)cc2)cc1,84.3%,78.6%,75.3%,76.8%,69.4%,,94.1%,90.5%,74.1%,
O=C1CSC(c2ccccc2Cl)N1c1nnc(-c2ccncc2)o1 (centres undefined),85.9%,93.9%,105%,90.2%,95.9%,,101%,93.6%,,
COc1ccc(CNCCCN2C(=O)c3ccc4c5c(ccc(c35)C2=O)C(=O)N(CCCNCc2ccc(OC)c(OC)c2OC)C4=O)c(OC)c1OC,-74.8% (active),-64.7% (active),-60.5% (active),-44.3% (active),-43.5% (active),-88.6% (active),-89.4% (active),-78.8% (active),-43.9% (active),
CC(=O)CCS(=O)c1ccccc1 (centres undefined),98.1%,107%,93.7%,105%,92.8%,82.7%,96.1%,105%,124%,
COc1ccc2cc(C(C)C(=O)Nc3ccc(S(=O)(=O)Nc4cc(C)on4)cc3)ccc2c1 (centres undefined),101%,106%,108%,88.5%,102%,89.7%,86.2%,102%,115%,
N#CCCCCCCCCCCC#N,93.8%,111%,114%,104%,,86%,93.3%,99.9%,111%,
COc1ccccc1CNCCCN1C(=O)c2ccc3c4c(ccc(c24)C1=O)C(=O)N(CCCNCc1ccccc1OC)C3=O,-72.8% (active),-64.7% (active),-46.6% (active),-35.9% (active),-19.5% (active),-90% (active),-86.5% (active),-50% (active),-6.12% (active),
C=C1CCC2C3(C)COC(c4ccccc4)OC3CCC2(C)C1C/C=C1/C(=O)OCC1O (centres undefined),87.2%,92.2%,87.3%,117%,,55.4%,,91%,,
CCCNC(=O)Oc1ccc(/C(=C(/C)Cc2ccc(OC)cc2)c2ccc(OCCN3CCCC3)cc2)cc1,84.1%,90.7%,86.5%,76.8%,52.1%,71.8%,71.8%,70.7%,10.1%,
CC(=O)N(N=O)c1ccc([N+](=O)[O-])cc1Cl,34%,68.3%,74.3%,97%,31.6%,,61.7%,74.1%,97.6%,
COc1ccc(-c2nc(N)n(C(=S)Nc3ccccc3)n2)cc1,92.2%,92.6%,101%,87.3%,85.8%,88.5%,102%,105%,105%,
Cc1nc2ccccc2c(=O)n1-c1cccc(OCc2cn(-c3cccc(O)c3)nn2)c1,95.1%,105%,101%,93.4%,81.6%,72.1%,95.3%,107%,122%,
C=CCNC(=S)NNc1ccc([N+](=O)[O-])cn1,93.5%,94.4%,89.7%,105%,98.1%,80.4%,101%,105%,110%,
CCCC(=O)Nc1ccccc1C(=O)O,86.6%,101%,107%,96.9%,,90.7%,94.3%,112%,97%,
Oc1ccc([S+](c2ccc(O)cc2)c2ccc(O)cc2)cc1,106%,88.3%,95.3%,94.3%,,112%,98.7%,106%,102%,
Nc1nc2c(c3cnccc13)C(c1cccc(Cl)c1)Cc1cnccc1-2 (centres undefined),0.544% (active),17.2%,40.1%,,33.1%,7.88% (active),13.6%,19.6%,,2.15% (active)
COc1ccc(-c2nc(SCC(C)C)nc(Nc3ccccc3)c2C#N)cc1,86.3%,83%,70.8%,,88%,88.3%,48%,51.9%,,18.7%
